Compound activity (PubChem BioAssay)
HepG2 tox – counter-screen for TGF-b inhibitors: cytotoxicity in HepG2 cells; 410,000 tested, 0.76% active; HepG2 CAGA-GFP viability, ATP luminescence, 18 h; AID 588856; Potency, µM (highest dose often 46.1 µM), for inactives: at the top dose activity change, negative = cytotoxicity, usual class: cytotoxic; further: potency means the concentration at half of the fitted maximal effect
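CellTiter-Glo luminescence gave cytotoxicity after 18 hours at 37 degrees C. The cells were HepG2 CAGA-GFP in 1% FBS DMEM, stimulated with 500 pg/mL TGF-beta after compound addition. %Activity was normalised to no-cell wells (complete cell-killing) and DMSO (no toxicity), and curves were fitted and classified.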
D3 ag – activates the human D3 dopamine receptor; P35462; max activation, %; 410,000 tested, 0.58% active; D3R DiscoveRx beta-arrestin cells, luminescence, 90 min; in the data active means max activation above about 30%; further: 0% is about no effect
Target sequence (P35462 whole entry, looked up): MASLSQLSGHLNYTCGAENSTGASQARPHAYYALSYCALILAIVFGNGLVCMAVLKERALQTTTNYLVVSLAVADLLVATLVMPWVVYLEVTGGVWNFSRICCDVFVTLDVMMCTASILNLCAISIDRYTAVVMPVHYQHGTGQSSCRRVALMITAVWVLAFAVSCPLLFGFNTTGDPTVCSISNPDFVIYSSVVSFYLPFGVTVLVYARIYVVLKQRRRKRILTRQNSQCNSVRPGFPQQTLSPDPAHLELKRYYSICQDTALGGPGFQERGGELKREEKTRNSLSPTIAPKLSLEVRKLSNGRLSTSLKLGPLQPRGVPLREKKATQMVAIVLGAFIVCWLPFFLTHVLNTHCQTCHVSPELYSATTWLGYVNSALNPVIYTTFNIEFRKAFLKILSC
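Agonist mode: compounds and dopamine controls were applied to plated cells for 90 min at 37 degrees C after an overnight attachment at 1500 cells/well. Luminescent read-out followed 30 - 60 minutes at room temperature with DiscoveRx detection reagent.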
TGFb inhibitor – blocks TGF-b signaling. HepG2 CAGA-GFP TGF-b/SMAD3 reporter, GFP fluorescence, 18 h; TGF-beta stimulated, 500 pg/mL final. Potency, µM (series often up to 46.1 µM), for inactives: at the highest dose activity, negative = inhibition, most hits filed as inhibitors. 410,000 tested, 1.2% active; further: potency means the concentration at half of the fitted maximal effect; on the % scale 0 is the no-effect control and ±100 the full control effect; nearly all actives have a fitted effect of over 65% in size
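Using HEPG2 CAGA-GFP reporter cells at 1000 cells/well, we pinned test compounds, stimulated with recombinant TGF-beta (500 pg/mL final) and measured total well GFP after 18 h.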
ATXN2 expr inh – reduces ATXN2 reporter expression in HEK-293 cells. 360,000 tested, 0.72% active. AID 1745845. Potency, µM (doses to about 57 µM), inactives show top-dose activity change, negative = inhibition, most hits filed as inhibitors. HEK-293 ATXN2-luciferase reporter, luminescence, 24 h; further: potency means the concentration at half of the fitted maximal effect; on the % scale 0 is the no-effect control and ±100 the full control effect; nearly all actives have a fitted effect of over 55% in size
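ATXN2-luciferase reporter cells (luciferase flanked by upstream and downstream ATXN2 gene portions) were treated 24 h at 37 °C with compounds at up to 57 uM. SteadyGlo luminescence gave expression; GF-AFC fluorescence gave viability.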
ATXN viability – cell viability loss in ATXN counter-screen; S2 cells (HEK-293 line with an ATXN2-luciferase reporter) viability, CellTiter-Fluor protease fluorescence, 24 h; Potency, µM (highest dose often 56.7 µM), hits mostly cytotoxic; 400,000 tested, 0.49% active; further: potency means the concentration at half of the fitted maximal effect; nearly all actives have a fitted effect of over 40% in size
D3 antag – blocks the human D3 dopamine receptor; P35462; D3R cells, DiscoveRx beta-arrestin luminescence, antagonist mode; hits give low values; max response, negative = inhibition, %; 360,000 tested, 2.5% active; in the data active means max response below about -50%; inconclusive means no clear call, values can overlap the other calls; further: on the % scale 0 is the no-effect control and ±100 the full control effect
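Cells plated overnight at 1500 cells/well, then exposed to library compounds with dopamine controls for 90 minutes at 37 degrees C. DiscoveRx reagent added for 30–60 minutes at room temperature; luminescence read, quantitative HTS format.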
Starred values were filed as active, the others as inactive; i = inactive; ? = inconclusive; . = no result given; ! = repeats disagree. Only some compounds are listed: those with a hit (about 4.8% of all), similar ones and a draw of the others. Unless noted, the call rests on the fitted dose curve; in most records, active means well fitted curve in the direction sought with a large enough effect; inconclusive means small, poorly fitted or top-dose-only effect, or another doubt; inactive means no such curve, though single readings can be large; an effect the other way counts as inactive or inconclusive.

SMILES | HepG2 tox | D3 ag | TGFb inhibitor | ATXN2 expr inh | ATXN viability | D3 antag
COc1cccc(CNC(=O)c2cc(S(=O)(=O)N3CCCCC3)cn2C)c1 | -12% | -3 | 4% | 11% | i | .
COc1cc(OC)c(NC(=O)CCn2cccn2)cc1Cl | 13% | 1 | -4% | 11% | i | .
Cc1cccc(C)c1NC(=O)C(c1ccc(C#N)cc1)n1c(=O)c(-c2ccccc2)nc2ccccc21 (stereo not given) | . | -19 | . | . | . | -60*
O=C1Cc2ccccc2Sc2cc(OCCCN3CCCCC3)ccc21 | -13% | -6 | -6% | -10% | ? | -53*
CC(CCc1ccccc1)NC(=O)c1ccc(C(=O)NC(C)CCc2ccccc2)cc1 (stereo not given) | -20% | 0 | -7% | 6.3µM* | ? | 10
O=C1N[C@H](Cc2ccccc2)COC(=O)[C@@H](Cc2ccc(F)cc2)CC/C=C/C[C@H]1CC(=O)N(CCO)Cc1ccccc1 | -6% | -6 | ? | ? | ? | 15
Cc1ccc(S(=O)(=O)Nc2nc3n(n2)C(c2ccc(F)cc2)C=C(c2ccccc2)N3)cc1 (stereo not given) | -11% | 39* | 30% | 14% | . | .
COc1cc(N2CCC(N3CCN(C)CC3)CC2)ccc1Nc1ncnc(Nc2ccccc2S(=O)(=O)C(C)C)n1 | . | . | . | 27µM* | . | .
Cc1ccc(C)c(NC(=O)C2(C)CCCN2C(=O)C(C)C)c1 (stereo not given) | 5% | 10 | 14% | 7% | i | 9
CCc1ccc(N2CCN(CCNC(=O)Nc3ccccc3)CC2)cc1 | -45% | -16 | ? | -9% | ? | -72*
Cc1ccccc1OC(=O)CSc1nnc(-c2ccc3c(c2)OCO3)o1 | 7% | -6 | ? | . | . | .
CC(=O)c1ccc(OCC(O)CN2CCc3ccccc3C2)cc1 (stereo not given) | -7% | -17 | -10% | -9% | i | -84*
COc1ccc(-c2cccc([C@H]3[C@@H]4C=CCC[C@@]4(C)C(=O)N3Cc3ccccc3)c2)cc1 | -16% | -16 | ? | ? | i | 22
CCC(c1nnnn1-c1c(C)cccc1C)N1CCN(c2cccc(C(F)(F)F)n2)CC1 (stereo not given) | . | -13 | . | -4% | i | -68*
Cc1ccc(C(=O)N/N=C/c2ccc([N+](=O)[O-])s2)cc1 | -29% | -14 | ? | 2.2µM* | i | -21
Cc1ccc(CN2CCN(Cc3cccc(-n4cccn4)c3)CC2CCO)cc1 (stereo not given) | -23% | -16 | 0% | 1% | i | -53*
COc1cc(/C=C/c2cc(OC(C)=O)c3ccccc3n2)c(OC(C)=O)c([N+](=O)[O-])c1 | -15% | -13 | -1% | . | . | -82*
C=C1C=C(C(F)F)n2ncc(C(=O)Nc3ccc(N(CC)CC)cc3)c2N1 | 8% | . | 21% | . | . | .
CC(C)NC(=O)c1cn([C@H]2CC[C@@H](NC(=O)/C=C/c3cccs3)CC2)nn1 | . | . | . | . | i | .
O=C(CN1CCN(c2ccccn2)CC1)Nc1cc(C(F)(F)F)ccc1Cl | 4% | 6 | 0% | -19% | i | 0
CCn1c(-c2cccc(OC)c2)nc2cc(NC(C)=O)cc(C(=O)N3CCCC(C(C)=O)C3)c21 (stereo not given) | . | . | . | . | i | .
Cc1cccnc1C(NC(=O)C1CCN(Cc2cn(C)c3ccccc23)CC1)c1ccc(Cl)cc1 (stereo not given) | 8.9µM* | -23 | ? | ? | ? | -65*
Cn1c(-c2ccccc2)cnc1N | -20% | -3 | -9% | 22% | i | -117*
CCOc1ccc(OCC)c(NC(=O)CCCN2C(=S)NC(C)(C)CC2C)c1 (stereo not given) | -28% | 0 | -24% | -11% | i | -56*
CSCCC(c1nnnn1C(C)(C)C)N1CCN(C/C=C/c2ccccc2)CC1 (stereo not given) | -20% | -11 | -25% | -10% | ? | -82*
SMILES | HepG2 tox | D3 ag | TGFb inhibitor | ATXN2 expr inh | ATXN viability | D3 antag
CSc1ncc(C(=O)Nc2ccc(C)c(Cl)c2)c(-c2ccccc2)n1 | -25% | -4 | -6% | 13% | i | .
Cc1cc(C)n(-c2ccc(C(=O)NCC3Cc4cc(-c5cnccn5)ccc4O3)cc2)n1 (stereo not given) | . | . | . | . | i | .
COc1cc(OC)c2ccc(=O)oc2c1C(CCN1CCCC(C)C1)c1ccc2c(c1)OCO2 (stereo not given) | -46% | -16 | ? | -21% | 28µM* | ?
O=C(NC(=S)Nc1cccc([N+](=O)[O-])c1)C1CCCC1 | -10% | -5 | -13% | 3% | i | -9
CCc1nc2ccc(C(=O)NC3CCN(Cc4ccccc4)CC3)cn2c1N(C)Cc1ccc(N(C)C)cc1 | -38% | -22 | -6% | ? | ? | -63*
O=c1c2ccccc2[nH]c(=S)n1CCN1CCc2ccccc2C1 | -23% | -27 | ? | 0% | i | -90*
CC(C)C(NS(C)(=O)=O)c1nnc2n1CCN(Cc1ccc(Cl)cc1)CC2 (stereo not given) | . | . | . | . | i | .
CCc1cccc(CC)c1NC(=S)Nc1cccc(Cl)c1Cl | 18µM* | -8 | ? | 1% | i | 12
OCCC1CN(C2CSCCSC2)CCN1Cc1ccccc1 (stereo not given) | 5% | -15 | 1% | -5% | i | -4
O=C(CSc1nnc(C2CC2)n1-c1ccccc1)NCCc1ccccc1 | 3% | -3 | 0% | -1% | i | -60*
O=C(COc1ccccc1Cl)N(Cc1cccc(F)c1)C1CCS(=O)(=O)C1 (stereo not given) | -24% | 2 | ? | . | . | .
COc1ccc(-c2nnc(SCC(=O)N3CCC(Cc4ccccc4)CC3)o2)cc1OC | 3% | 38* | -16% | -13% | i | 49
COc1ccc(-c2cc3ccc(OC)cc3cn2)cc1 | 4% | -1 | -26% | 5% | i | -18
CC(C)(C)n1nnnc1C(c1ccccc1)N1CCN(C(=O)c2ccco2)CC1 (stereo not given) | . | 56* | . | 15% | i | 0
COc1cc(=O)n2c(c1C(=O)NC(C)c1ccco1)CCN(C(=O)c1[nH]c(C)cc1C)CC2 (stereo not given) | . | . | . | . | i | .
Cc1ccc(Cl)cc1NC(=O)Nc1nnc(N2CCCC(C)C2)s1 (stereo not given) | 3% | -3 | -7% | . | . | .
CC1=CC(C)(C)N2C(=O)C3(C(C#N)=C(N)OC4=C3C(=O)CCC4)c3c(C)c(C)cc1c32 (stereo not given) | -33% | 1 | 18% | -12% | i | 21
CCOC(=O)c1cccc(NC(=O)C2CCN(S(=O)(=O)c3cn(C)cn3)CC2)c1 | 1% | 3 | 0% | . | . | .
O=[N+]([O-])c1ccccc1S(=O)(=O)N1CCN(c2nc(-c3cccs3)nc3ccccc23)CC1 | -1% | . | 11% | . | . | .
